According to the supplement of paper PMC6992640:

Experiments:
HCI01 = cells of a triple-negative basal-like breast cancer xenograft; experiment: cell viability of combination (% of vehicle); higher = less cytotoxic; details: 1 µM; 72 h; partner dose: 10 nM
Description: (§1)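 PDX cells were treated for 72 h with each drug at 1 µM plus afatinib (10 nM; 1 µM for WHIM30). Luciferase viability is expressed as percent of vehicle.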

WHIM2 = cells of a triple-negative basal-like breast cancer xenograft; experiment: as above; details: 1 µM; 72 h; partner dose: 10 nM
Description: as §1

Structure (SMILES)	cell viability of combination (HCI01)	cell viability of combination (WHIM2)
O=C(NN=Cc1ccc([N+](=O)[O-])o1)c1ccc(O)cc1 [Nifuroxazide] + CN(C)C/C=C/C(=O)Nc1cc2c(Nc3ccc(F)c(Cl)c3)ncnc2cc1O[C@H]1CCOC1 [Afatinib]	50.8	48.8
Cc1c(C(=O)NN2CCCCC2)nn(-c2ccc(Cl)cc2Cl)c1-c1ccc(Cl)cc1 [Rimonabant] + CN(C)C/C=C/C(=O)Nc1cc2c(Nc3ccc(F)c(Cl)c3)ncnc2cc1O[C@H]1CCOC1 [Afatinib]	56.7	48.4
Cc1ccc(-n2[nH]c(C)c(NN=C3C=CC=C(c4cccc(C(=O)O)c4)C3=O)c2=O)cc1C [Eltrombopag] + CN(C)C/C=C/C(=O)Nc1cc2c(Nc3ccc(F)c(Cl)c3)ncnc2cc1O[C@H]1CCOC1 [Afatinib]	52.9	48.5
Cc1cn(-c2cc(NC(=O)c3ccc(C)c(Nc4nccc(-c5cccnc5)n4)c3)cc(C(F)(F)F)c2)cn1 [Nilotinib(AMN-107)] + CN(C)C/C=C/C(=O)Nc1cc2c(Nc3ccc(F)c(Cl)c3)ncnc2cc1O[C@H]1CCOC1 [Afatinib]	45.9	63.2
CN1CCCC1CCOC(C)(c1ccccc1)c1ccc(Cl)cc1.O=C(O)C=CC(=O)O (stereo unspecified) [Clemastine Fumarate] + CN(C)C/C=C/C(=O)Nc1cc2c(Nc3ccc(F)c(Cl)c3)ncnc2cc1O[C@H]1CCOC1 [Afatinib]	54.6	54
O=C(NC1CCN(CCCCC2(C(=O)NCC(F)(F)F)c3ccccc3-c3ccccc32)CC1)c1ccccc1-c1ccc(C(F)(F)F)cc1 [Lomitapide] + CN(C)C/C=C/C(=O)Nc1cc2c(Nc3ccc(F)c(Cl)c3)ncnc2cc1O[C@H]1CCOC1 [Afatinib]	55	27.4
COc1cccc2c1C(=O)c1c(O)c3c(c(O)c1C2=O)C[C@@](O)(C(C)=O)C[C@@H]3O[C@H]1C[C@H](N)[C@H](O)[C@H](C)O1.Cl [Daunorubicin HCl] + CN(C)C/C=C/C(=O)Nc1cc2c(Nc3ccc(F)c(Cl)c3)ncnc2cc1O[C@H]1CCOC1 [Afatinib]	70.7	9.65
CS(=O)(=O)CCNCc1ccc(-c2ccc3ncnc(Nc4ccc(OCc5cccc(F)c5)c(Cl)c4)c3c2)o1.Cc1ccc(S(=O)(=O)O)cc1.Cc1ccc(S(=O)(=O)O)cc1 [Lapatinib Ditosylate] + CN(C)C/C=C/C(=O)Nc1cc2c(Nc3ccc(F)c(Cl)c3)ncnc2cc1O[C@H]1CCOC1 [Afatinib]	41.6	36.7
Cc1cc(-n2c(=O)[nH]c(=O)n(C)c2=O)ccc1Oc1ccc(SC(F)(F)F)cc1 [Toltrazuril] + CN(C)C/C=C/C(=O)Nc1cc2c(Nc3ccc(F)c(Cl)c3)ncnc2cc1O[C@H]1CCOC1 [Afatinib]	58.1	48.4
COc1cc(C(=O)NS(=O)(=O)c2ccccc2C)ccc1Cc1cn(C)c2ccc(NC(=O)OC3CCCC3)cc12 [Zafirlukast] + CN(C)C/C=C/C(=O)Nc1cc2c(Nc3ccc(F)c(Cl)c3)ncnc2cc1O[C@H]1CCOC1 [Afatinib]	61.4	52.2
CCCCCCCCOc1ccccc1C(=O)Nc1ccc(C(=O)OCC[N+](C)(CC)CC)cc1.[Br-] [Otilonium Bromide] + CN(C)C/C=C/C(=O)Nc1cc2c(Nc3ccc(F)c(Cl)c3)ncnc2cc1O[C@H]1CCOC1 [Afatinib]	52.9	53.9
CO[C@@]12[C@H](COC(N)=O)C3=C(C(=O)C(C)=C(N)C3=O)N1C[C@@H]1N[C@@H]12 [Mitomycin C] + CN(C)C/C=C/C(=O)Nc1cc2c(Nc3ccc(F)c(Cl)c3)ncnc2cc1O[C@H]1CCOC1 [Afatinib]	36	35.1
Cl.Fc1ccc(C2CCNCC2COc2ccc3c(c2)OCO3)cc1 (stereo unspecified) [Paroxetine HCl] + CN(C)C/C=C/C(=O)Nc1cc2c(Nc3ccc(F)c(Cl)c3)ncnc2cc1O[C@H]1CCOC1 [Afatinib]	52.3	49.6
CC(C)N=c1cc2n(-c3ccc(Cl)cc3)c3ccccc3nc-2cc1Nc1ccc(Cl)cc1 [Clofazimine] + CN(C)C/C=C/C(=O)Nc1cc2c(Nc3ccc(F)c(Cl)c3)ncnc2cc1O[C@H]1CCOC1 [Afatinib]	45.8	38.9
Cc1ccc(NC(=O)c2ccc(CN3CCN(C)CC3)cc2)cc1Nc1nc(-c2cccnc2)cs1 [Masitinib (AB1010)] + CN(C)C/C=C/C(=O)Nc1cc2c(Nc3ccc(F)c(Cl)c3)ncnc2cc1O[C@H]1CCOC1 [Afatinib]	47.8	54.7
Clc1ccc(C(Cn2ccnc2)OCc2ccsc2Cl)c(Cl)c1 (stereo unspecified) [Tioconazole] + CN(C)C/C=C/C(=O)Nc1cc2c(Nc3ccc(F)c(Cl)c3)ncnc2cc1O[C@H]1CCOC1 [Afatinib]	65.4	47.5
CCc1oc2ccccc2c1C(=O)c1cc(Br)c(O)c(Br)c1 [Benzbromarone] + CN(C)C/C=C/C(=O)Nc1cc2c(Nc3ccc(F)c(Cl)c3)ncnc2cc1O[C@H]1CCOC1 [Afatinib]	56.3	48
Cl.OC(c1cc(C(F)(F)F)nc2c(C(F)(F)F)cccc12)C1CCCCN1 (stereo unspecified) [Mefloquine hydrochloride] + CN(C)C/C=C/C(=O)Nc1cc2c(Nc3ccc(F)c(Cl)c3)ncnc2cc1O[C@H]1CCOC1 [Afatinib]	49.3	55.9
CC[C@H](C)[C@H]1O[C@]2(CC[C@@H]1C)C[C@@H]1C[C@@H](C/C=C(\C)[C@@H](O[C@H]3C[C@H](OC)[C@@H](O[C@H]4C[C@H](OC)[C@@H](O)[C@H](C)O4)[C@H](C)O3)[C@@H](C)/C=C/C=C3\CO[C@@H]4[C@H](O)C(C)=C[C@@H](C(=O)O1)[C@]34O)O2 [Ivermectin] + CN(C)C/C=C/C(=O)Nc1cc2c(Nc3ccc(F)c(Cl)c3)ncnc2cc1O[C@H]1CCOC1 [Afatinib]	46	44.5
COc1cccc2c1C(=O)c1c(O)c3c(c(O)c1C2=O)CC(O)(C(=O)CO)CC3OC1CC(N)C(O)C(C)O1.Cl (stereo unspecified) [Doxorubicin (Adriamycin) HCl] + CN(C)C/C=C/C(=O)Nc1cc2c(Nc3ccc(F)c(Cl)c3)ncnc2cc1O[C@H]1CCOC1 [Afatinib]	49.5	13.6
CN1CCN(CCCN2c3ccccc3Sc3ccc(C(F)(F)F)cc32)CC1.Cl.Cl [Trifluoperazine 2HCl] + CN(C)C/C=C/C(=O)Nc1cc2c(Nc3ccc(F)c(Cl)c3)ncnc2cc1O[C@H]1CCOC1 [Afatinib]	56.1	44
Clc1ccc(COC(Cn2ccnc2)c2ccc(Cl)cc2Cl)cc1.O=[N+]([O-])O (stereo unspecified) [Econazole nitrate] + CN(C)C/C=C/C(=O)Nc1cc2c(Nc3ccc(F)c(Cl)c3)ncnc2cc1O[C@H]1CCOC1 [Afatinib]	55.8	55.8
Clc1ccc(C(Cn2ccnc2)OCc2c(Cl)cccc2Cl)c(Cl)c1.O=[N+]([O-])O (stereo unspecified) [Isoconazole nitrate] + CN(C)C/C=C/C(=O)Nc1cc2c(Nc3ccc(F)c(Cl)c3)ncnc2cc1O[C@H]1CCOC1 [Afatinib]	63.8	52.1
